Inconclusive results are not listed. The source made the active and inactive calls. The call rests on the fitted dose curve.
Potency means the concentration at half of the fitted maximal effect.

For this assay, the target named is Cytochrome P450 1A2 (Homo sapiens) (UniProt P05177). In words: p450-cyp1a2 (AID 410).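 On activity change, negative = inhibition: -100% = full effect of reference inhibitor.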 Particulars: recombinant CYP1A2, luciferin-ME demethylation, luminescence; series mostly up to 11.4 µM; activity change, negative = inhibition: at the top concentration. A digest of the protocol: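 Human CYP1A2 (20nM) demethylated Luciferin-ME at its Km (100uM) in 100mM KPO4. After 10 min compound preincubation, NADPH regeneration ran the reaction 60 min at room temperature. Luciferin was read by luminescence, normalized to 57 uM furafylline.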
Sequence of Cytochrome P450 1A2 (Homo sapiens) (P05177 whole entry, looked up): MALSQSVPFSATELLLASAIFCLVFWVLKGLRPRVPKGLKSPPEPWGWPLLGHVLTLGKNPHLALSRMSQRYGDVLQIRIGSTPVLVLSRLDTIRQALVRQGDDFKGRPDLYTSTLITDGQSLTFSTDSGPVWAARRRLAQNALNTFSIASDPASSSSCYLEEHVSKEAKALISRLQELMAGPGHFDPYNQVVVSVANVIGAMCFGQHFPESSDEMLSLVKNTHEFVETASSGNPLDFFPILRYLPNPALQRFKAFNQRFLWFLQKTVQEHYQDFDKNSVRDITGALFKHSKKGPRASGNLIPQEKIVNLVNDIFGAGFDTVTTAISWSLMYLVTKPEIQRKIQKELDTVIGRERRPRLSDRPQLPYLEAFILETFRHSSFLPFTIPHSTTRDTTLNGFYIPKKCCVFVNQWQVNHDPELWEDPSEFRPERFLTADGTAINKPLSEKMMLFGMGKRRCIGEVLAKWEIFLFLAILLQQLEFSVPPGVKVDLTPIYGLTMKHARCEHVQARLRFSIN
In the case of `O=C(O)c1cccc(C(=O)O)c1S(=O)Cc1ccccc1` (stereo unspecified), the “activity change, negative = inhibition” value was -2.4% (inactive).
In the case of `CC(C)NCC[C@@H](O)c1cc2ccccc2o1`, the activity change, negative = inhibition is -2.1% [at 2.29 µM] (inactive).
For `CCn1c2ccccc2c2nnc(NCCCO)nc21`, the Potency is 1.58 µM (active).
As to `Nc1cccc2cc(S(=O)(=O)Nc3ccc(C(=O)O)cc3)ccc12`, the “activity change, negative = inhibition” value is 2.5% (inactive).
Same read-out and setting: the same measure for `O=C(O)CSc1ncccc1[N+](=O)[O-]`: 2.5% (inactive); for `O=C(O)/C=C(/C(=O)O)[C@]12CCN3CC4=CCO[C@@H]5CC(=O)N[C@@H]1[C@H]5[C@H]4C[C@H]32`: -15% [at 2.29 µM] (inactive); for `CCSC[C@@H](N)C(=O)O`: -1.6% [at 2.29 µM] (inactive).
Consider `N#CC1(Nc2ccc(-c3ccc(NC4(C#N)CCCC4)cc3)cc2)CCCC1`, for which the Potency was 3.16 µM (active).
For `C/C(=N/O)[C@@H]1C[C@H](CC(=O)O)C1(C)C`, the “activity change, negative = inhibition” value is -2.9% (inactive).
As for `ClC(Cl)(Cl)C(N1CCN(c2ccccc2)CC1)N1CCN(c2ccccc2)CC1`, the activity change, negative = inhibition was -14.9% [at 2.29 µM] (inactive).
On to `O=C(O)CC[C@]1(C(=O)O)CCC(=O)c2ccccc21`, for which the “activity change, negative = inhibition” value was -9.1% (inactive).
As for `[N-]=[N+]=NC[C@@H]1O[C@@H](n2cnc3c(N)ncnc32)[C@@H]2O[C@@H]21`, the “activity change, negative = inhibition” value is -13.8% (inactive).
On to `O=C(O)COc1c(Cl)cc(Cl)c2cccnc12`, for which the activity change, negative = inhibition was -1.3% [at 2.29 µM] (inactive).
Take `CN(C)c1ccc(C2N([C@H](C#N)c3ccc(N(C)C)cc3)CCCN2[C@@H](C#N)c2ccc(N(C)C)cc2)cc1` (stereo partly specified): the Potency is 5.01 µM (active).
Take `C#CCOCCCC(=O)O`: the “activity change, negative = inhibition” value is -1.2% (inactive).
On to `CCC(C)(C)c1ccc(Oc2cccc(C(=O)O)c2)cc1`, for which the “activity change, negative = inhibition” value is -13.7% (inactive).

Values taken from PubChem BioAssay (NCATS).
